Bioassay records from PubChem BioAssay.
A selection: hits, their analogues and other compounds. The true share with any hit is near 2.7%.
A549 tox – A549 cytotoxicity, counter-screen for Nrf2 inhibitors; A549 ARE-Fluc cells, CellTiter-Fluor viability, 18-24 h; Potency, µM (top dose mostly 46 µM), inactives show at the top dose activity change, negative = cytotoxicity, most hits filed as inhibitors; actives 0.16% (n = 390,000); AID 504648; further: potency means the concentration at half of the fitted maximal effect; on the % scale 0 is the no-effect control and ±100 the full control effect
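A549 ARE_Fluc cells in 5% FBS OPTI-MEM were exposed to compounds in concentration-response for 18-24 h at 37 deg C. Viability was read by CellTiter-Fluor fluorescence (Ex 405/Em 525) after 30 min, before the luciferase read.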
ALOX12 inh – inhibitors of human 12S-lipoxygenase ALOX12. P18054. purified 12hLO, xylenol orange hydroperoxide absorbance. Potency, µM (series often up to 108 µM), for inactives: at the top dose activity change, negative = inhibition, actives largely listed as inhibitors. actives 1.1% (n = 580,000); further: potency means the concentration at half of the fitted maximal effect; on the % scale 0 is the no-effect control and ±100 the full control effect
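Hydroperoxide product was detected by ferrous iron/xylenol orange as the 573 to 405 nm absorbance ratio. Arachidonic acid at 40 uM (final) was turned over for 30 min at room temperature by 150 nM human 12hLO, pH 7.0 Hepes buffer, after 15 min compound preincubation.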
Nrf2 activator – activators of Nrf2 (ARE) signaling. Potency, µM (doses to about 46.1 µM), for inactives: top-dose activation, usual class: activators. actives 0.31% (n = 410,000). AREc32 ARE-luciferase reporter (MCF7-derived line), luminescence, 24 h. AID 624171; further: potency means the concentration at half of the fitted maximal effect; % of control where 0% means no effect; nearly all actives have a fitted effect of over 65% in size
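Quantitative high-throughput format: AREc32 reporter cells, 1000 per well, received compound by pin transfer and were incubated 24 hr at 37 deg C, 5% CO2, before Steady-Glo luminescence detection.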
Nrf2 block – blocks Nrf2 signaling. A549 ARE-Fluc reporter, luciferase luminescence, 18-24 h. Potency, µM (doses to about 46 µM), without a hit: at the top dose activity change, negative = inhibition, usual class: inhibitors. actives 2.1% (n = 360,000). AID 504444; further: potency means the concentration at half of the fitted maximal effect; on the % scale 0 is the no-effect control and ±100 the full control effect; nearly all actives have a fitted effect of over 60% in size
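In this cell-based qHTS, ARE-driven firefly luciferase in A549 cells reports Nrf2 activity; the luminescent signal after BugLite lysis is the measured value, with a prior CellTiter-Fluor read for cell health.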
LDHA inh – inhibitors of human lactate dehydrogenase A; AID 1347041; activity change, % (values are at about 110 or 230 µM); P00338; purified LDHA, NADH/diaphorase-resazurin fluorescence; stronger effect = lower value; actives 0.15% (n = 480,000); in the data active means activity change below about -30%; inconclusive means mostly about -25% to -30%;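 further: plate controls were DMSO wells for no effect and wells without enzyme for full effect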
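Resorufin fluorescence (ex540/em590), read at 0 and 20 min after diaphorase/resazurin addition, reports the NADH left after a 5 min room-temperature reaction of 2 nM human LDH5 with 0.06 mM NADH and 0.2 mM pyruvate.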
ERG-DNA inh – ERG Ets/DNA interaction inhibition; P11308; fluorescence polarization, His-ERG Ets domain / labelled DNA; Potency, µM (titrated, usually from 76.9 µM), inactives show top-dose FP activity, negative = inhibition, actives largely listed as inhibitors; actives 0.028% (n = 370,000); AID 624246; active means well fitted inhibition curve with a large enough effect in the polarisation, with a control signal flat; inconclusive means small, poorly fitted or top-dose-only effect, or effect the other way, or a change in a side signal; inactive means no such curve, though single readings can be large or run the other way; the % refers to the polarisation;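 further: polarization taken with two DNA probes labelled with fluorescein and Texas red; potency means the concentration at half of the fitted maximal effect; % of control where 0% means no effect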
Target sequence (P11308 whole entry, looked up, the tested form may be a part): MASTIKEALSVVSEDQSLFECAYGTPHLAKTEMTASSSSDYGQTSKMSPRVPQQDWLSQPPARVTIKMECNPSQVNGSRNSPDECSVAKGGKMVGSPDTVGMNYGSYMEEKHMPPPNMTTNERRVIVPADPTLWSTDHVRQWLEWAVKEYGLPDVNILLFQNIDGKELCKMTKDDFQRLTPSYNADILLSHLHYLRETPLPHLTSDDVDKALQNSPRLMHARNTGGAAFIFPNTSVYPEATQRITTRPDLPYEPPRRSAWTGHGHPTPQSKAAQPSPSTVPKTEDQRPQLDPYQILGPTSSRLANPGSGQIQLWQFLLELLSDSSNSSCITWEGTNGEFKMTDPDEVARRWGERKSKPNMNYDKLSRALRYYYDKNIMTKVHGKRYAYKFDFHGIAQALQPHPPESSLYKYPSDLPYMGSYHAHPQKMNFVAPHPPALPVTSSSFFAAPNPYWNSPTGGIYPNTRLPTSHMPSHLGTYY
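His-tagged ERG Ets domain (1 uM in the protein solution; 300mM KCl, 50mM Tris-HCl, 1mM EDTA, 1mM DTT, pH 7.5) received compound, then a probe mix of 5 nM fluorescein-DNA and 100nM Texas-615-DNA. Fluorescence polarization was read for both dyes.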
Numbers without * were called inactive; i = inactive; ? = inconclusive; / = no result shown; [ ] = dose if it differs, or a comment. Unless noted, the call rests on the fitted dose curve; in most records, active means well fitted curve in the direction sought with a large enough effect; inconclusive means small, poorly fitted or top-dose-only effect, or another doubt; inactive means no such curve, though single readings can be large; an effect the other way counts as inactive or inconclusive.

SMILES	A549 tox	ALOX12 inh	Nrf2 activator	Nrf2 block	LDHA inh	ERG-DNA inh
CCCCNc1nc2ccccc2nc1NS(=O)(=O)c1ccccc1	/	?	/	/	-15.0	/
Cn1ccc2c(N3CCCC3)cc3c(c21)C1CCC3C1 (configuration not stated)	/	44.7µM*	-0.1%	/	16.0	/
FC(F)(F)c1ccc(-c2noc([C@@H]3Cc4nc[nH]c4CN3CC3CCCCC3)n2)cc1	/	104.0%[176 µM]	/	/	/	/
Cc1cc(C(=O)N2CCCC3(CCNCC3)CC2)c2cnn(C(C)C)c2n1	/	20µM*	/	/	/	/
CCCC[C@@H]1CNC(=S)N1CC1CCCCC1	-0.7%	50.1µM*	-0.6%	9.7%	-2.7	12.7%
N#Cc1cc(C(=O)c2ccccc2O)cn(-c2nccs2)c1=O	0.0%	-27.8%	22.4µM*	-1.7%	-4.0	8.0%
O=S(=O)(NCc1ccncc1)c1ccc(S(=O)(=O)NCC2CCCO2)cc1 (configuration not stated)	-3.9%	1.5%	0.4%	9.2µM*	-5.3	/
CCOC(=O)C1(CCOc2ccccc2)CCN(Cc2cccc(OC)c2O)CC1	0.2%	7.08µM*	-0.2%	7.9%	1.9	7.6%
Cc1cccc(-c2nnc(SCCC(=O)O)o2)c1	2.0%	-13.3%	-3.9%	1.46µM*	-4.7	0.7%
CCOc1ccc(-c2nnc(SCC(=O)Nc3cc(C)on3)o2)cc1	-3.8%	76.9%	-1.7%	14.6µM*	-6.1	?
COc1cc2oc3ccc(C#Cc4ccc(N)cc4)cc3c(=O)c2cc1OC	-11.9%	?	4.8%	14.6µM*	-1.8	-5.9%
CCOC(=O)Cc1csc(NC(=S)NC(=O)c2ccc(C)cc2)n1	-10.1%	-22.0%	-3.1%	2.06µM*	1.6	-6.6%
O=C1ON=C(c2ccccc2)/C1=C/c1ccco1	-10.9%	7.94µM*	-0.6%	3.5%	2.8	66.5%
COc1cc(CNc2ccc(O)cc2)cc(Br)c1OCc1ccccc1	3.1%	i	20.5%	?	13.3	39.8µM*
CCCCCNc1nc2c(c(=O)n(C)c(=O)n2C)n1Cc1ccccc1F	/	21.6%	/	/	15.7	/
CC(CN1CCCCC1)OC(=O)c1cccc(F)c1 (configuration not stated)	3.2%	56.2µM*	0.0%	0.6%	-8.6	-0.1%
O=C(CSc1nnc(-c2ccncc2)n1C1CC1)Nc1ccccc1C(=O)NC1CC1	/	?	/	/	2.4	/
Cc1cc2ccccc2nc1-c1cccc(O)c1	/	15.1%	/	/	/	/
Cc1ccc2c(c1)C(N1CCCC1=O)CC(c1ccco1)N2 (configuration not stated)	-2.9%	?	11.2µM*	?	2.1	-1.4%
COc1ccc(/C=C(/C(=O)O)c2cccs2)cc1	/	?	/	/	-25.0	/
C=CCNC(=S)Nc1ccc(Br)cc1F	0.0%	?	3.5%	23.1µM*	-2.6	4.9%
Cc1ccc(NC(=O)CCSc2nc(-c3ccco3)cc(C(F)(F)F)n2)cc1F	-2.9%	-20.8%	-0.6%	10.3µM*	0.8	1.8%
COC(=O)c1cccn(C)c1=S	/	-24.8%	/	/	2.5	/
Cc1ccc2nc(-c3cccc(-c4nc5ccc(C)cc5o4)n3)oc2c1	-1.4%	/	/	5.0%	-2.8	/
Cc1ccc(S(=O)(=O)N(CC(=O)NCCc2ccc(Cl)cc2)c2ccccc2C)cc1	?	-26.9%	-0.9%	25.9µM*	-2.8	-0.8%
COc1cccc(-c2cccc(CN3CCCC(C)(NC(C)=O)C3)c2)c1 (configuration not stated)	/	-49.6%[176 µM]	/	/	/	/
NC(=O)c1ccc(OCC2CCCO2)cc1 (configuration not stated)	2.0%	-6.5%	-0.1%	5.0%	-8.0	-12.1%
CCOc1ccccc1NC(=O)CSc1ccc(-c2sc(C)nc2C)nn1	3.2%	0.0%	5.9%	20.6µM*	0.9	-2.3%
